From PubChem BioAssay (NCATS)
Inconclusive results are not listed. A call without a number means that no potency is given here. Calls of active or inactive are those of the source. The call rests on the fitted dose curve; in most records, active means well fitted inhibition curve with a large enough effect in the repeat runs; inconclusive means weak or mixed curves; inactive means flat fitted curve, though single readings scatter.

molecular target: Cytochrome P450 2D6 (Homo sapiens) (UniProt P10635); assay: Cytochrome P450 family 2 subfamily D member 6 (CYP2D6) small molecule antagonists: luciferase biochemical (cell-free) qHTS assay (AID 1645840); conditions: P450-Glo CYP2D6 enzyme, luciferin luminescence, 1 h; series mostly up to 57.4 µM; further: nearly all actives have a fitted effect of over 55% in size
Sequence (P10635 whole entry, looked up): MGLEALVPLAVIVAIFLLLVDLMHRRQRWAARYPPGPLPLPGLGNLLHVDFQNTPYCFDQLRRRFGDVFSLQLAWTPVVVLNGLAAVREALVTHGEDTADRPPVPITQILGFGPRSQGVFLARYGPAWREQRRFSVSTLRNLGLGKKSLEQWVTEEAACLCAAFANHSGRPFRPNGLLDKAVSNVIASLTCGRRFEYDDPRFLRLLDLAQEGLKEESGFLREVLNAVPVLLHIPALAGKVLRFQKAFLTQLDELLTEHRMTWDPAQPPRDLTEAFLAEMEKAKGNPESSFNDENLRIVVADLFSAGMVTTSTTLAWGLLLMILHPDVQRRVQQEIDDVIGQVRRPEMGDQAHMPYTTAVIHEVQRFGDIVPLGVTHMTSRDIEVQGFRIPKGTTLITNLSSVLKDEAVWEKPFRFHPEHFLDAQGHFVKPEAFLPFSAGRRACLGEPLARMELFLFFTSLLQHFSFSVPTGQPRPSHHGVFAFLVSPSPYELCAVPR
In short: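 P450-Glo luminescent screen: recombinant CYP2D6 enzyme–proluciferin substrate mix preincubated with compound 10 min at room temperature, then NADPH regeneration added for 1 h at room temperature. Detection reagent added for 20 min; luciferin light read as relative luminescence units.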
Potency means the concentration at half of the fitted maximal effect.

SMILES | Potency
OC[C@H]1O[C@@H]2O[C@H]3[C@H](O)[C@@H](O)[C@@H](O[C@H]4[C@H](O)[C@@H](O)[C@@H](O[C@H]5[C@H](O)[C@@H](O)[C@@H](O[C@H]6[C@H](O)[C@@H](O)[C@@H](O[C@H]7[C@H](O)[C@@H](O)[C@@H](O[C@H]1[C@H](O)[C@@H]2O)O[C@@H]7CO)O[C@@H]6CO)O[C@@H]5CO)O[C@@H]4CO)O[C@@H]3CO | inactive
CCc1ccc(S(=O)(=O)NCc2ccc3c(c2)CCN3C(=O)c2ccc(C)cc2)cc1 | 5.35 µM (active)
CCOCCCNC(=O)C(=O)Nc1c2c(nn1-c1ccc(OC)cc1)CSC2 | inactive
C[S+](=O)([O-])Nc1ccc(-c2ccc3nc(-c4ccc(OC(F)(F)F)cc4)[nH]c3c2)cc1 | inactive
CCc1ccc(CN(Cc2ccco2)C(=O)COc2ccccc2Cl)cc1 | 7.56 µM (active)
Cn1c(=O)c2c(nc(CN3CCN(C(=O)C4CC4)CC3)n2Cc2ccccc2Cl)n(C)c1=O | inactive
Cc1ccc(-n2nc3c(N4CCCC(C(=O)NCc5ccccc5C)C4)nnc(C)c3c2C)cc1 (stereo unspecified) | 9.52 µM (active)
CN[C@H](CC(C)C)C(=O)N[C@H]1C(=O)N[C@@H](CC(N)=O)C(=O)N[C@H]2C(=O)N[C@H]3C(=O)N[C@H](C(=O)N[C@H](C(=O)O)c4cc(O)cc(O)c4-c4cc3ccc4O)[C@H](O)c3ccc(c(Cl)c3)Oc3cc2cc(c3O[C@@H]2OC(CO)[C@@H](O)[C@H](O)[C@@H]2O[C@H]2C[C@](C)(N)[C@H](O)[C@H](C)O2)Oc2ccc(cc2Cl)[C@H]1O (stereo partly specified) | inactive
COc1ccc(CNC(=O)Nc2ccc3c(c2)N(C)C(=O)c2ccccc2S3)cc1OC | 9.52 µM (active)
CC(C)OCc1cc(CN2CCN(c3ccccc3)CC2)c(O)c2ncccc12 | inactive
O=C(NCc1ccco1)c1ccc2c(c1)N(Cc1cccc(Cl)c1)C(=O)c1ccccc1S2=O (stereo unspecified) | 1.2 µM (active)
CCc1ccc(-n2c(SCc3ccccc3Cl)nc3[nH]ncc3c2=O)cc1 | 15.1 µM (active)
O=C(O)c1ccc(Cc2c(-c3cccc(-c4ccccc4)c3)[nH]n(-c3nc(C(=O)O)cs3)c2=O)cc1 | 9.52 µM (active)
COc1ccccc1CNC(=O)C1CCCN(c2nc3ccccc3n3cccc23)C1 (stereo unspecified) | 2.68 µM (active)
CCOC(=O)c1csc(-n2nc(-c3ccc(F)c(F)c3)c(Cc3ccc(S(N)(=O)=O)cc3)c2N)n1 | inactive
O=C(O)c1cc(O)c2c(O)c3c(O[C@@H]4O[C@H](CO)[C@@H](O)[C@H](O)[C@H]4O)cccc3c(-c3c4cc(C(=O)O)cc(O)c4c(O)c4c(O[C@@H]5O[C@H](CO)[C@@H](O)[C@H](O)[C@H]5O)cccc34)c2c1 | 15.1 µM (active)

SMILES | Potency
O=C(Nc1cccc(Cl)c1)Nc1ccccc1OCc1cc(=O)n2ccccc2n1 | inactive
Cc1onc(-c2ccccc2Cl)c1C(=O)Cl | inactive
CC1=CC(O)=NS(=O)(=O)O1 | inactive
N#Cc1ccccc1Cn1nnc2c(=O)[nH]c(C3CCCN(S(=O)(=O)c4ccc(F)cc4)C3)nc21 (stereo unspecified) | 0.849 µM (active)
Cn1c(=O)c2c(nc(CN3CCN(C(=O)C4CC4)CC3)n2Cc2cccc(F)c2)n(C)c1=O | inactive
CCc1ccc(CNC(=O)C2CCCN(c3nnc(C)c4c(C)n(-c5ccccc5)nc34)C2)cc1 (stereo unspecified) | 10.7 µM (active)
Cc1nnc(N2CCC(C(=O)NCCc3ccccc3Cl)CC2)c2nn(-c3ccccc3)c(C)c12 | 2.13 µM (active)
Cc1ccc(C2=CC(c3ccccc3F)n3c(nc4ccccc43)N2)cc1C (stereo unspecified) | 10.7 µM (active)
O=C(O)CN(CC(=O)O)Cc1cc2c(-c3ccccc3C(=O)O)c3cc(CN(CC(=O)O)CC(=O)O)c(=O)cc-3oc2cc1O | inactive
CC1CCCCC1N(Cc1ccccc1)[S+](=O)([O-])c1ccc([S+](=O)([O-])N(C)C)cc1 (stereo unspecified) | inactive
Cc1nc2c3ccccc3nc(NNC(=O)CCC(=O)N3CCN(c4ccccc4)CC3)n2n1 | inactive
Cc1ccc(CSc2nc3ccncc3n2Cc2nc(-c3ccccc3C)oc2C)cc1 | 2.39 µM (active)
COc1cccc(NC(=O)Cn2c(=O)n(CC(=O)NCc3ccc(C)cc3)c(=O)c3sccc32)c1 | 0.107 µM (active)
CCCCC[C@H](O)CC[C@@H]1[C@H]2Cc3cccc(OCC(=O)O)c3C[C@H]2C[C@H]1O | inactive
Cc1cccn2c(=O)c(/C=C(\C#N)c3nc4ccccc4s3)c(Oc3ccc(F)cc3)nc12 | inactive
